Experimental findings from PubChem BioAssay (NCATS) are described below.

For assay [1], the target named is Glutathione peroxidase 1 (Homo sapiens) (UniProt P07203). Briefly: Primary qHTS Assay for Inhibitors of Recombinant Selenoprotein Glutathione Peroxidase 1 (GPX1) (AID 1845191). For activity, negative = inhibition: % is set by controls: 0 for no effect and ±100 for the full control effect. Note: nearly all actives have a fitted effect of over 65% in size. A digest of the protocol:
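Recombinant GPX1 (10 nM final) was preincubated with compound for 30 min at room temperature, then reacted with 1 mM GSH, 0.5 mM CHP, 0.5 mM NADPH and 100 nM glutathione reductase; NADPH fluorescence (340/450 nm) was read at 0 and 15 min.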
Background: Quantitative high-throughput screening tests each substance at several concentrations.

For assay [2], the target named is Phospholipid hydroperoxide glutathione peroxidase GPX4 (Homo sapiens) (UniProt P36969). Put plainly: Primary qHTS Assay for Inhibitors of Recombinant Selenoprotein Glutathione Peroxidase 4 (GPX4) (AID 1845192). For activity change, negative = inhibition: series mostly up to about 50 µM; % is set by controls: 0 for no effect and ±100 for the full control effect. Note: nearly all actives have a fitted effect of over 65% in size. A digest of the protocol: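 GR-coupled readout: 100 nM GR, 1 mM GSH, 0.5 mM NADPH; NADPH fluorescence (ex 340/em 450 nm) read at t=0 and after 15 min RT. GPX4 200 nM, preincubated 30 min with compound; substrate 0.5 mM CHP.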
Phospholipid hydroperoxide glutathione peroxidase GPX4 (Homo sapiens), sequence (P36969 whole entry, looked up): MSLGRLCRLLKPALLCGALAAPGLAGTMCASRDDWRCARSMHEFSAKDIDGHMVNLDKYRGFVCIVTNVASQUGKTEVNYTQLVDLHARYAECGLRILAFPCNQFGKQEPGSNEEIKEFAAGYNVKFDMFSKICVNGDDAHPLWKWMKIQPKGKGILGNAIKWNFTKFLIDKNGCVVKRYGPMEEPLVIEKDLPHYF

For assay [3], the target named is Luciferin 4-monooxygenase (Photinus pyralis) (UniProt P08659). Briefly: Primary firefly luciferase (FLuc) qHTS assay for identification of artifact compounds. (AID 1845220).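 For activity change, negative = inhibition: series mostly up to about 54 µM; plate controls were DMSO vehicle for no effect and no enzyme for full effect.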 Note: nearly all actives have a fitted effect of over 60% in size. In short, it runs like this:
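qHTS, 15 min compound preincubation with substrate (10 uM luciferin, 10 uM ATP) at RT, then 10 nM FLuc; 5 min; luminescence; % inhibition vs no-enzyme/DMSO controls, 4-parameter Hill fit.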

A short description of assay [4]: Primary fluorescence-based thiol-reactive (MSTI) qHTS assay for identification of artifact compounds. (AID 1845221).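 For activity change, negative = thiol reactive: series mostly up to about 54 µM; thiol-reactive compounds lower the probe fluorescence signal.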 Note: nearly all actives have a fitted effect of over 65% in size. Note: potency is the fitted concentration of half-maximal effect. A digest of the protocol: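 Reactivity toward the thiol probe MSTI (4 uM) is scored by fluorescence at Ex/Em 525/598 nm after 1 h at room temperature. Acetyl-MSTI and MSTI define the activity scale.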
The subject of assay [5] is Nanoluciferase (engineered Oplophorus gracilirostris luciferase). Put plainly: Primary Nanoluciferase (NLuc) qHTS assay for identification of artifact compounds. (AID 1845222).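 Note: series mostly up to about 54 µM; 0% = DMSO and -100% = no enzyme.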 A digest of the protocol: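 Luminescence read-out of secreted NLuc in S16 cell conditioned medium (1:55); compounds tested with 15 min RT preincubation, then Nano-Glo substrate 1:100, 5 min. % inhibition vs no-enzyme and DMSO controls, 4-parameter Hill fit.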

Assay [6] can be described thus: Primary redox qHTS assay for identification of artifact compounds. (AID 1845223).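 Note: 0% = DMSO and 100% = reference compound.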 In short, it runs like this:
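Amplex Red (25 uM) and HRP (250 mU/mL) in HBSS, with compounds for 15 min, then 250 uM DTT for 30 min, room temperature, dark. Fluorescence 525/598 nm read; normalized to DMSO and 10 uM DA3003; Hill fit.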

Values without a mark were called inactive. Inconclusive results are not listed. The source made the active and inactive calls. Calls come from the whole dose curve; as a rule, active = well fitted curve in the direction sought with a large enough effect; inconclusive = small, poorly fitted or top-dose-only effect, or another doubt; inactive = no such curve, though single readings can be large; an effect the other way counts as inactive or inconclusive.

Glutathione peroxidase 1 (Homo sapiens), sequence (P07203 whole entry, looked up): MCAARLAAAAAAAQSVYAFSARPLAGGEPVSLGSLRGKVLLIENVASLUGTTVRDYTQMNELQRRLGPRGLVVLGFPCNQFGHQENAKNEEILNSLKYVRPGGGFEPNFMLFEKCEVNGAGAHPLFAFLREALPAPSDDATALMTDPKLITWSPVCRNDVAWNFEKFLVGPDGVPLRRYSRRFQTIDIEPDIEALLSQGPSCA

On to `C=C1C(=O)O[C@@H]2C[C@]3(C)[C@@H](CCC(C)=O)[C@@H]3C[C@H]12`, for which the Potency entry in assay [1], in assay [2], in assay [3], in assay [4], in assay [5] and in assay [6] was “inactive” each time.
Regarding `COC(=O)C1C(c2ccc(O)cc2)C(C(=O)O)C1c1ccc(O)cc1` (stereo unspecified), the Potency result in assay [1], in assay [2], in assay [3], in assay [4], in assay [5] and in assay [6] was “inactive” in each case.
For `C/C=C/C=C/C=C/C(=O)OC1C=C2C(O)OC(=O)[C@]2(O)[C@@]2(C)CCCC(C)(C)[C@H]12` (stereo partly specified), the Potency entry in assay [1], in assay [2], in assay [3], in assay [4], in assay [5] and in assay [6] was “inactive” throughout.
As for `C/C=C(\C)C(=O)OC[C@H]1O[C@@H](O[C@H]2[C@@H](O[C@H]3O[C@H](COC(=O)/C(C)=C/C)[C@@H](O)[C@H](O)[C@H]3O[C@@H]3O[C@H](COC(=O)/C(C)=C/C)[C@@H](O)[C@H](OC(=O)/C(C)=C/C)[C@H]3O)O[C@H](COC(=O)/C(C)=C/C)[C@@H](O)[C@@H]2O)[C@H](O)[C@@H](O)[C@@H]1O`, the Potency entry in assay [1] and in assay [2] was “inactive” throughout. Further, in assay [3], the activity change, negative = inhibition was 3.11% [at 11.6 µM]. In assay [4], the activity change, negative = thiol reactive is 8.85% [at 11.5 µM]. Also, the activity, negative = inhibition in assay [5] is 0.483% [at 11.6 µM]. Further, in assay [6], the redox activity (% of DA3003) was -2.39% [at 11.5 µM].
Consider `CC1=C2C[C@H]3OC(=O)[C@H](O)[C@@]4(O)[C@@H](C)[C@@H](O)[C@H](O)C([C@@]2(C)[C@H](O)[C@@H](O)C1)[C@@]34C` (stereo partly specified), for which the Potency entry in assay [1], in assay [2], in assay [3], in assay [4], in assay [5] and in assay [6] was “inactive” each time.
For the compound `COC(=O)[C@H](Cc1cccc(C(=N)N)c1)[C@@H](C)NC(=O)c1ccc(-c2cc[n+]([O-])cc2)cc1`, the Potency entry in assay [1], in assay [2], in assay [3], in assay [4], in assay [5] and in assay [6] was “inactive” in each case.
As to `COCC1OC(n2cnc3c(=O)[nH]cnc32)C(O)C1O` (stereo unspecified), the Potency entry in assay [1], in assay [2], in assay [3], in assay [4], in assay [5] and in assay [6] was “inactive” throughout.
With `O=C(O)CCc1cccc(O)c1O[C@@H]1O[C@H](CO)[C@@H](O)[C@H](O)[C@H]1O`, the Potency entry in assay [1], in assay [2], in assay [3], in assay [5] and in assay [6] was “inactive” in each case. In assay [4], the Potency is 14.7 µM (active).
As for `O=C(OC1C=C(CO)C2C(OC3OC(CO)C(O)C(O)C3O)OC=CC12O)c1ccc(O)cc1` (stereo unspecified), the Potency result in assay [1], in assay [2], in assay [3], in assay [5] and in assay [6] was “inactive” throughout. Moreover, the Potency in assay [4] is 3.27 µM (active).
Turning to `FC(F)(F)c1nnc2c(Sc3ccccc3)nc3ccc(Cl)cc3n12`, the Potency result in assay [1], in assay [2], in assay [3], in assay [4], in assay [5] and in assay [6] was “inactive” in each case.
As to `C/C=C(/C)C(=O)O[C@H]1C[C@]2(C)O[C@@H]2[C@@H](OC(C)=O)[C@@]2(C)CC[C@@](O)(C(C)C)[C@H]12`, the Potency result in assay [1], in assay [2], in assay [3], in assay [4], in assay [5] and in assay [6] was “inactive” each time.
On to `C=C1C[C@]23C[C@H]1CC[C@H]2[C@]1(C)CC[C@H](O)[C@@](C)(C(=O)O)[C@H]1[C@@H]3C(=O)O`, for which the Potency entry in assay [1], in assay [2], in assay [3], in assay [4], in assay [5] and in assay [6] was “inactive” each time.
Regarding `COC(=O)C[C@H]1C(C)(C)[C@H](OC(=O)C(C)C)C2CC3=C4CC(=O)O[C@@H](c5ccoc5)[C@]4(C)CCC3[C@@]1(C)C2=O` (stereo partly specified), the Potency result in assay [1], in assay [2], in assay [3], in assay [4], in assay [5] and in assay [6] was “inactive” throughout.
For the compound `CC1(C)CC[C@]2(C(=O)O)CC[C@]3(C)C(=CCC4[C@@]5(C)C[C@H](O)[C@H](O[C@@H]6O[C@H](CO)[C@@H](O)[C@H](O)[C@H]6O)[C@@](C)(CO)C5[C@H](O)C[C@]43C)[C@@H]2C1` (stereo partly specified), the Potency result in assay [1], in assay [2], in assay [3], in assay [4], in assay [5] and in assay [6] was “inactive” in each case.
For `Nc1ncnc2c1C(=O)N(c1ccc(C3CCC(CC(=O)O)CC3)cc1)CCO2` (stereo unspecified), the Potency result in assay [1], in assay [2], in assay [3], in assay [4], in assay [5] and in assay [6] was “inactive” each time.
For the compound `C=C1C(O)C(OC(=O)c2ccccc2)C2C(C)(C(=O)O)CCCC2(C)C1CC/C(C)=C\CO` (stereo unspecified), the Potency result in assay [1], in assay [2], in assay [3], in assay [4], in assay [5] and in assay [6] was “inactive” in each case.
With `CC(C)N(CCCNC(=O)Nc1ccc(C(C)(C)C)cc1)C[C@H]1O[C@@H](n2ccc3c(N)ncnc32)[C@H](O)[C@@H]1O`, the Potency result in assay [1], in assay [2], in assay [3], in assay [4], in assay [5] and in assay [6] was “inactive” throughout.
Turning to `Cc1oc(S(=O)(=O)N2CCCCC2)cc1NC(=O)Nc1ccccc1`, the Potency entry in assay [1], in assay [2], in assay [3], in assay [4], in assay [5] and in assay [6] was “inactive” each time.
As to `Cc1cc(O[C@@H]2O[C@H](COC(=O)CC(=O)O)[C@@H](O)[C@H](O)[C@H]2O)c(C(C)C)cc1O`, the Potency entry in assay [1], in assay [2], in assay [3], in assay [5] and in assay [6] was “inactive” throughout. Also, the Potency in assay [4] is 5.19 µM (active).
`CC1=C(CC/C(C)=C/C(=O)O)[C@@]2(C)CCCC(C)(C)C2CC1=O` (stereo partly specified): the Potency entry in assay [1], in assay [2], in assay [3], in assay [4], in assay [5] and in assay [6] was “inactive” in each case.
Consider `Cc1oc2nc3c(c(NC(=O)CN4CCCC4=O)c2c1C)CCCC3`, for which the Potency entry in assay [1], in assay [2], in assay [3], in assay [4], in assay [5] and in assay [6] was “inactive” each time.
